Calls of active or inactive are those of the source.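 The calls were made as follows, unless noted: active = compounds lowering colon cancer cell viability after pretreatment blocking the GSK3B kinase; inactive = the rest.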
Experiment: stimulators of insulin release from INS-1E, primary screen, cell-based, 5 mM glucose, NPC library (AID 1117329;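 active = compound raises insulin release from rat beta cells at 5 mM glucose, no numeric limit stated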; also: reference of the scale not given here)
Conditions: rat INS-1E insulin secretion, at 10 µM, hits give high values
In the case of `O=c1c(-c2ccccc2)c1-c1ccccc1`, the insulin secretion stimulation is reported as 0.3% (inactive).
In the case of `COc1ccc(C(=O)NCc2ccc(OCCN(C)C)cc2)cc1OC`, the insulin secretion stimulation is reported as 0.75% (inactive).
With `CC(C(=O)O)c1ccc(CC2CCCC2=O)cc1` (stereo unspecified) the insulin secretion stimulation was -1.3% (inactive).
For `CN1CCN(c2c(F)cc3c(=O)c(C(=O)O)cn4c3c2SCC4)CC1`, the insulin secretion stimulation was 0.05% (inactive).
With `CN1CCN(C2=Nc3cc(F)ccc3Cc3ccccc32)CC1` the insulin secretion stimulation was 3.3% (inactive).
For `Nc1c2c(nc3c1CCC3)CCCC2`, the insulin secretion stimulation was 21.2% (active).
In the case of `CC(=O)NS(=O)(=O)c1ccc(N)cc1`, the insulin secretion stimulation is reported as -1.9% (inactive).
For `C[C@H](NC(CCc1ccccc1)C(=O)O)C(=O)N1CCC[C@H]1C(=O)O` (stereo partly specified), the insulin secretion stimulation was 0.1% (inactive).
In the case of `O=C1c2cccc3c2[C@H](CCC3)CN1[C@@H]1CN2CCC1CC2`, the insulin secretion stimulation is reported as 2.7% (inactive).
With `CCOC(=O)C1=C(C)NC(C)=C(C(=O)OCC)C1c1ccccc1/C=C/C(=O)OC(C)(C)C` the insulin secretion stimulation was 0.3% (inactive).
In the case of `CCN1CCN(c2cc3c(cc2F)c(=O)c(C(=O)O)cn3C2CC2)CC1`, the insulin secretion stimulation is reported as -0.15% (inactive).
For `CC1(C)S[C@@H]2[C@H](N=CN3CCCCCC3)C(=O)N2[C@H]1C(=O)O`, the insulin secretion stimulation was -1.6% (inactive).
With `CC(=O)OCC(=O)NCCCOc1cccc(CN2CCCCC2)c1` the insulin secretion stimulation was -0.7% (inactive).
With `Clc1ccc2c(c1)CCc1cccnc1C2=C1CCNCC1` the insulin secretion stimulation was 37.7% (active).
For `CCc1c(C)[nH]c2c1C(=O)C(CN1CCOCC1)CC2` (stereo unspecified), the insulin secretion stimulation was 1.8% (inactive).
With `COc1cc(C)nc(-n2nc(C)cc2OC)n1` the insulin secretion stimulation was 2.5% (inactive).
With `COc1cc(C(=O)NC2CCCNC2)cc(OC)c1OC` (stereo unspecified) the insulin secretion stimulation was 1.6% (inactive).
With `CC(C)(C(=O)c1cccnc1)c1cccnc1` the insulin secretion stimulation was 0.7% (inactive).
With `CC(Oc1c(Cl)cccc1Cl)C1=NCCN1` (stereo unspecified) the insulin secretion stimulation was 2.3% (inactive).
In the case of `CN(C)CC[C@@H](c1ccc(Br)cc1)c1ccccn1`, the insulin secretion stimulation is reported as 81.9% (active).
In the case of `OCc1cccnc1`, the insulin secretion stimulation is reported as -1.9% (inactive).
In the case of `CC(C)(C)C(O)/C=C/c1ccc2c(c1)OCO2` (stereo unspecified), the insulin secretion stimulation is reported as -1.1% (inactive).
With `COC(=O)C1=C(C)NC(C)=C(C(=O)O[C@@H]2CCCN(Cc3ccccc3)C2)[C@@H]1c1cccc([N+](=O)[O-])c1` the insulin secretion stimulation was 1.9% (inactive).
For `COc1cc(C)c(Cc2cnc(N)nc2N)cc1OC`, the insulin secretion stimulation was 1.7% (inactive).
In the case of `CCN1CC(CCN2CCOCC2)C(c2ccccc2)(c2ccccc2)C1=O` (stereo unspecified), the insulin secretion stimulation is reported as 0.3% (inactive).
With `COC(=O)C1=C(C)NC(C)=C(C(=O)OCC(C)C)C1c1ccccc1[N+](=O)[O-]` (stereo unspecified) the insulin secretion stimulation was 1.25% (inactive).
For `COc1cc2c(cc1OC)C(=O)C(CC1CCN(Cc3ccccc3)CC1)C2` (stereo unspecified), the insulin secretion stimulation was 1.25% (inactive).
In the case of `COc1ccc(CN2CCN(C(c3ccc(F)cc3)c3ccc(F)cc3)CC2)c(OC)c1OC`, the insulin secretion stimulation is reported as 1.6% (inactive).
With `Cc1cccc(C)c1NC(=O)C(C)N` (stereo unspecified) the insulin secretion stimulation was 0.2% (inactive).
In the case of `NCC1CCC(C(=O)Oc2ccc(CCC(=O)O)cc2)CC1` (stereo unspecified), the insulin secretion stimulation is reported as -2.1% (active).
For `CCCN1CCCC[C@H]1C(=O)Nc1c(C)cccc1C`, the insulin secretion stimulation was 31% (active).
With `CC(C)(O)c1ccccc1CC[C@@H](SCC1(CC(=O)O)CC1)c1cccc(/C=C/c2ccc3ccc(Cl)cc3n2)c1` the insulin secretion stimulation was 1.4% (inactive).
With `CC(=O)Nc1ccc(CC(=O)O)cc1` the insulin secretion stimulation was -2.2% (inactive).
For `CCN(CC)CCNC(=O)c1cc(Cl)c(N)cc1OC`, the insulin secretion stimulation was 3.1% (inactive).
With `NC1CCN(c2nc3c(cc2F)c(=O)c(C(=O)O)cn3-c2ccc(F)cc2F)C1` (stereo unspecified) the insulin secretion stimulation was 3.3% (inactive).
For `C[C@H]1COc2c(C3(N)CC3)c(F)cc3c(=O)c(C(=O)O)cn1c23`, the insulin secretion stimulation was -0.9% (inactive).
For `CN(C)CC[C@@H](c1ccc(Cl)cc1)c1ccccn1`, the insulin secretion stimulation was 81.7% (active).
With `COCc1c(C(C)C)nc(C(C)C)c(/C=C/[C@@H](O)C[C@@H](O)CC(=O)O)c1-c1ccc(F)cc1` the insulin secretion stimulation was -0.8% (inactive).

Experiment: growth inhibition of GSK3B-pretreated HCT116 cells – cell-based, CellTiter-Glo, 0.2 to 20 µM (AID 1117336)
Conditions: HCT116 viability after GSK3B inhibitor, at 20 µM, hits give high values
In the case of `O=c1c(-c2ccccc2)c1-c1ccccc1`, the viability decrease is reported as 41.9% (inactive).
In the case of `COc1ccc(C(=O)NCc2ccc(OCCN(C)C)cc2)cc1OC`, the viability decrease is reported as -2.9% (inactive).
For `CC(C(=O)O)c1ccc(CC2CCCC2=O)cc1` (stereo unspecified), the viability decrease was 9.37% (inactive).
With `CN1CCN(c2c(F)cc3c(=O)c(C(=O)O)cn4c3c2SCC4)CC1` the viability decrease was 19.8% (inactive).
With `CN1CCN(C2=Nc3cc(F)ccc3Cc3ccccc32)CC1` the viability decrease was 12.5% (inactive).
With `Nc1c2c(nc3c1CCC3)CCCC2` the viability decrease was -1.35% (inactive).
With `CC(=O)NS(=O)(=O)c1ccc(N)cc1` the viability decrease was -5.2% (inactive).
With `C[C@H](NC(CCc1ccccc1)C(=O)O)C(=O)N1CCC[C@H]1C(=O)O` (stereo partly specified) the viability decrease was -6.3% (inactive).
For `O=C1c2cccc3c2[C@H](CCC3)CN1[C@@H]1CN2CCC1CC2`, the viability decrease was 19.7% (inactive).
With `CCOC(=O)C1=C(C)NC(C)=C(C(=O)OCC)C1c1ccccc1/C=C/C(=O)OC(C)(C)C` the viability decrease was 117% (active).
For `CCN1CCN(c2cc3c(cc2F)c(=O)c(C(=O)O)cn3C2CC2)CC1`, the viability decrease was 38% (inactive).
With `CC1(C)S[C@@H]2[C@H](N=CN3CCCCCC3)C(=O)N2[C@H]1C(=O)O` the viability decrease was -5.75% (inactive).
With `CC(=O)OCC(=O)NCCCOc1cccc(CN2CCCCC2)c1` the viability decrease was -69.8% (inactive).
For `Clc1ccc2c(c1)CCc1cccnc1C2=C1CCNCC1`, the viability decrease was 50.4% (active).
With `CCc1c(C)[nH]c2c1C(=O)C(CN1CCOCC1)CC2` (stereo unspecified) the viability decrease was 2.2% (inactive).
With `COc1cc(C)nc(-n2nc(C)cc2OC)n1` the viability decrease was -5% (inactive).
In the case of `COc1cc(C(=O)NC2CCCNC2)cc(OC)c1OC` (stereo unspecified), the viability decrease is reported as -5.2% (inactive).
For `CC(C)(C(=O)c1cccnc1)c1cccnc1`, the viability decrease was -5.6% (inactive).
In the case of `CC(Oc1c(Cl)cccc1Cl)C1=NCCN1` (stereo unspecified), the viability decrease is reported as -16.2% (inactive).
With `CN(C)CC[C@@H](c1ccc(Br)cc1)c1ccccn1` the viability decrease was -41.6% (inactive).
In the case of `OCc1cccnc1`, the viability decrease is reported as -11.1% (inactive).
With `CC(C)(C)C(O)/C=C/c1ccc2c(c1)OCO2` (stereo unspecified) the viability decrease was -4.45% (inactive).
With `COC(=O)C1=C(C)NC(C)=C(C(=O)O[C@@H]2CCCN(Cc3ccccc3)C2)[C@@H]1c1cccc([N+](=O)[O-])c1` the viability decrease was 110% (active).
With `COc1cc(C)c(Cc2cnc(N)nc2N)cc1OC` the viability decrease was -7.75% (inactive).
With `CCN1CC(CCN2CCOCC2)C(c2ccccc2)(c2ccccc2)C1=O` (stereo unspecified) the viability decrease was 11.2% (inactive).
With `COC(=O)C1=C(C)NC(C)=C(C(=O)OCC(C)C)C1c1ccccc1[N+](=O)[O-]` (stereo unspecified) the viability decrease was 102% (active).
With `COc1cc2c(cc1OC)C(=O)C(CC1CCN(Cc3ccccc3)CC1)C2` (stereo unspecified) the viability decrease was 22.6% (inactive).
For `COc1ccc(CN2CCN(C(c3ccc(F)cc3)c3ccc(F)cc3)CC2)c(OC)c1OC`, the viability decrease was 108% (active).
For `Cc1cccc(C)c1NC(=O)C(C)N` (stereo unspecified), the viability decrease was -2.3% (inactive).
In the case of `NCC1CCC(C(=O)Oc2ccc(CCC(=O)O)cc2)CC1` (stereo unspecified), the viability decrease is reported as 1.9% (inactive).
With `CCCN1CCCC[C@H]1C(=O)Nc1c(C)cccc1C` the viability decrease was -8% (inactive).
For `CC(C)(O)c1ccccc1CC[C@@H](SCC1(CC(=O)O)CC1)c1cccc(/C=C/c2ccc3ccc(Cl)cc3n2)c1`, the viability decrease was 111% (active).
For `CC(=O)Nc1ccc(CC(=O)O)cc1`, the viability decrease was -4.5% (inactive).
For `CCN(CC)CCNC(=O)c1cc(Cl)c(N)cc1OC`, the viability decrease was -11.3% (inactive).
For `NC1CCN(c2nc3c(cc2F)c(=O)c(C(=O)O)cn3-c2ccc(F)cc2F)C1` (stereo unspecified), the viability decrease was 24.4% (inactive).
For `C[C@H]1COc2c(C3(N)CC3)c(F)cc3c(=O)c(C(=O)O)cn1c23`, the viability decrease was -4.4% (inactive).
In the case of `CN(C)CC[C@@H](c1ccc(Cl)cc1)c1ccccn1`, the viability decrease is reported as -5.1% (inactive).
In the case of `COCc1c(C(C)C)nc(C(C)C)c(/C=C/[C@@H](O)C[C@@H](O)CC(=O)O)c1-c1ccc(F)cc1`, the viability decrease is reported as 107% (active).

From PubChem BioAssay
